Records with an inconclusive call do not appear. Active and inactive are the calls of the source. How the source made its calls, unless noted: active means hit-call score of the fitted dose curve at least 0.9, where 1 is the maximum; inactive means score below 0.9.
What was measured:
[1] = target: human Thyroid Receptor alpha (THRa1), THRA (gene 7067) (UniProt P10827); assay: ATG_THRa1_TRANS: Attagene TRANS-FACTORIAL HepG2 Assay for human Thyroid Receptor alpha (THRa1) (AID 2283014; active means hit-call score of the fitted dose curve at least 0.9, where 1 is the maximum)
Chain of human Thyroid Receptor alpha (THRa1), THRA (gene 7067) (P10827 whole entry, looked up, the tested form may be a part): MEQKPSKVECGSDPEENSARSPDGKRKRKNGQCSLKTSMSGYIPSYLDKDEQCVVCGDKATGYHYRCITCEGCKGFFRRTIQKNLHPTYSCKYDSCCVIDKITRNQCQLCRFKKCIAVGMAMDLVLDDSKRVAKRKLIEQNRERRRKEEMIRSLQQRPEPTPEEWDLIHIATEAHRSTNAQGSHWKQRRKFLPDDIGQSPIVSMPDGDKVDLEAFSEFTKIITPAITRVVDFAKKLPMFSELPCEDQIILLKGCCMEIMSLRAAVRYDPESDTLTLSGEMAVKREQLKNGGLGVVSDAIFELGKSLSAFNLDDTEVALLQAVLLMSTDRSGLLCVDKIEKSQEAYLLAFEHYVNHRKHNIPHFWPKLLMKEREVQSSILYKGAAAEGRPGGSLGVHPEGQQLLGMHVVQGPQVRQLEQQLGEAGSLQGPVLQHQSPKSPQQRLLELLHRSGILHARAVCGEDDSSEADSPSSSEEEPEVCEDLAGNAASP
In short: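 First, HepG2 cells receive multiple GAL4-UAS reporter units and the chimeric receptor. They are then dosed for 24 h, after which RNA is reverse-transcribed, amplified, labelled, HpaI-cut and sized by capillary electrophoresis; gain relative to DMSO is scored.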

[2] = read-out: E-selectin (Homo sapiens) (UniProt P16581); assay: BSK_3C_Eselectin: BioMAP Diversity Plus: 3C Assay for Eselectin Biomarker Activity (AID 2283015); settings: primary human endothelial cells (HUVEC); actives raise or lower the signal
In short: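 Human vascular endothelium from umbilical vein is exposed to test chemicals for 24 h. E-selectin levels are read by ELISA and compared with DMSO controls.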

[3] = read-out: Interleukin-1 alpha (IL1a), IL1A (gene 3552); assay: BSK_BE3C_IL1a: BioMAP Diversity Plus: BE3C Assay for Interleukin-1 alpha (IL1a) Biomarker Activity (AID 2283016); settings: primary human bronchial epithelial cells; actives raise or lower the signal
In short: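 Human primary bronchial epithelial cells (BE3C system) were dosed with compound and IL-1a measured by ELISA 24 h later. Activity was fitted bidirectionally against DMSO baseline; cytotoxicity was tracked in parallel cultures by SRB total-protein staining.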

[4] = read-out: Monocyte Chemoattractant Protein-1 (MCP1), CCL2 (gene 6347); assay: BSK_3C_MCP1: BioMAP Diversity Plus: 3C Assay for Monocyte Chemoattractant Protein-1 (MCP1) Biomarker Activity (AID 2283017); settings: primary human endothelial cells (HUVEC); actives raise or lower the signal
In short: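 Endothelial cells from human umbilical vein are dosed with chemical, cultured 24 h, then assayed for MCP-1 by ELISA; both increases and decreases are modelled against DMSO controls.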

[5] = read-out: Monocyte Chemoattractant Protein-1 (MCP1), CCL2 (gene 6347); assay: BSK_4H_MCP1: BioMAP Diversity Plus: 4H Assay for Monocyte Chemoattractant Protein-1 (MCP1) Biomarker Activity (AID 2283018); settings: primary human endothelial cells (HUVEC); actives raise or lower the signal
In short: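 Human umbilical vein endothelial cells (4H system) dosed with chemical; MCP-1 measured by ELISA 24 h after dosing. Bidirectional curve fitting against DMSO negative control as baseline; parallel SRB total-protein staining tracks overt cytotoxicity.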

[6] = read-out: Human Leukocyte Antigen - DR isotype (HLADR), HLA-DRA (gene 3122); assay: BSK_3C_HLADR: BioMAP Diversity Plus: 3C Assay for Human Leukocyte Antigen - DR isotype (HLADR) Biomarker Activity (AID 2283019); settings: primary human endothelial cells (HUVEC); actives raise or lower the signal
In short: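 Endothelial cells from human umbilical vein are treated with test chemical; after 24 h, HLA-DR levels are measured by ELISA. Data are fitted in both directions using DMSO as the baseline.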

[7] = read-out: Interleukin-8 (IL8), CXCL8 (gene 3576); assay: BSK_3C_IL8: BioMAP Diversity Plus: 3C Assay for Interleukin-8 (IL8) Biomarker Activity (AID 2283020); settings: primary human endothelial cells (HUVEC); actives raise or lower the signal
In short: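 Primary human umbilical vein endothelial cells (3C system) were exposed to test chemical for 24 h, then IL-8 was quantified by ELISA. Responses were fitted bidirectionally against DMSO vehicle as baseline.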

[8] = read-out: Monokine induced gamma interferon (MIG), CXCL9 (gene 4283); assay: BSK_3C_MIG: BioMAP Diversity Plus: 3C Assay for Monokine induced gamma interferon (MIG) Biomarker Activity (AID 2283021); settings: primary human endothelial cells (HUVEC); actives raise or lower the signal
In short: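 Primary human umbilical vein endothelial cells in the 3C system were exposed to chemical for 24 h, after which MIG was quantified by ELISA. Activity was fitted bidirectionally against DMSO as negative control and baseline.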

[9] = BSK_3C_SRB: Viability Assessment in the BioMAP Diversity Plus: 3C Assay (AID 2283023); settings: primary human endothelial cells (HUVEC);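 further: cells read 24 h after compound dosing; fitted both ways against DMSO so a hit may be signal rise or drop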
In short: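 Cells were dosed with chemical, cultured 24 h, fixed with 10% TCA, stained with 0.1% SRB and read at 560 nm. Human umbilical vein endothelium was used; DMSO served as negative control and baseline.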

[10] = read-out: Matrix Metallopeptidase 1 (MMP1), MMP1 (gene 4312); assay: BSK_BE3C_MMP1: BioMAP Diversity Plus: BE3C Assay for Matrix Metallopeptidase 1 (MMP1) Biomarker Activity (AID 2283024); settings: primary human bronchial epithelial cells; actives raise or lower the signal
In short: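 Primary human bronchial epithelial cells were dosed with test chemicals, and MMP1 levels were measured by ELISA 24 h later. Data were fitted bidirectionally against DMSO as the negative control and activity baseline.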

[11] = BSK_3C_Vis: BioMAP Diversity Plus: 3C Assay for Morphology Visualization (AID 2283025); settings: primary human endothelial cells (HUVEC);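 further: fitted both ways so gain or loss versus DMSO counts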
In short: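 Human umbilical vein endothelial cells in the 3C system were imaged by light microscopy 24 h after chemical dosing to record cell morphology. Activity was fitted bidirectionally against DMSO as negative control and baseline; the endpoint serves as a background control.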

[12] = BSK_4H_SRB: Viability Assessment in the BioMAP Diversity Plus: 4H Assay (AID 2283027); settings: primary human endothelial cells (HUVEC);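 further: cells exposed to compound for 24 h before staining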;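 on AC50: curves fitted both ways versus DMSO so AC50 may be loss or gain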
In short: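 Human umbilical vein endothelial cells were dosed with chemical and, after 24 h, fixed with 10% TCA, stained with 0.1% sulforhodamine B, and read at 560 nm to give total protein as a cytotoxicity measure. Bidirectional fitting relative to DMSO control.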

[13] = BSK_BE3C_SRB: Viability Assessment in the BioMAP Diversity Plus: BE3C Assay (AID 2283028); settings: primary human bronchial epithelial cells
In short: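 Overt cytotoxicity was assessed as total protein in confluent human primary bronchial epithelial cultures 24 h after chemical addition, using 0.1% sulforhodamine B staining read at 560 nm.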

[14] = read-out: Thrombomodulin, THBD (gene 7056); assay: BSK_3C_Thrombomodulin: BioMAP Diversity Plus: 3C Assay for Thrombomodulin Biomarker Activity (AID 2283029); settings: primary human endothelial cells (HUVEC); actives raise or lower the signal
In short: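 Primary human umbilical vein endothelial cells (3C system) were exposed to chemical for 24 h, then thrombomodulin levels were measured by ELISA. Activity was fitted bidirectionally against the DMSO negative control as baseline.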

[15] = read-out: Urokinase-type plasminogen activator receptor (uPAR), PLAUR (gene 5329); assay: BSK_4H_uPAR: BioMAP Diversity Plus: 4H Assay for Urokinase-type plasminogen activator receptor (uPAR) Biomarker Activity (AID 2283030); settings: primary human endothelial cells (HUVEC); actives raise or lower the signal
In short: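 Chemicals are dosed onto human vascular endothelial primary cells (umbilical vein). After 24 h, uPAR is read by ELISA. Gain or loss of signal is fitted relative to DMSO.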

[16] = target: Retinoic acid receptor RXR-alpha (Homo sapiens) (UniProt P19793); assay: ATG_RXRa_TRANS: Attagene TRANS-FACTORIAL HepG2 Assay for human Retinoid X Receptor alpha (RXRa) (AID 2283012; active means hit-call score of the fitted dose curve at least 0.9, where 1 is the maximum)
Chain of Retinoic acid receptor RXR-alpha (Homo sapiens) (P19793 whole entry, looked up, the tested form may be a part): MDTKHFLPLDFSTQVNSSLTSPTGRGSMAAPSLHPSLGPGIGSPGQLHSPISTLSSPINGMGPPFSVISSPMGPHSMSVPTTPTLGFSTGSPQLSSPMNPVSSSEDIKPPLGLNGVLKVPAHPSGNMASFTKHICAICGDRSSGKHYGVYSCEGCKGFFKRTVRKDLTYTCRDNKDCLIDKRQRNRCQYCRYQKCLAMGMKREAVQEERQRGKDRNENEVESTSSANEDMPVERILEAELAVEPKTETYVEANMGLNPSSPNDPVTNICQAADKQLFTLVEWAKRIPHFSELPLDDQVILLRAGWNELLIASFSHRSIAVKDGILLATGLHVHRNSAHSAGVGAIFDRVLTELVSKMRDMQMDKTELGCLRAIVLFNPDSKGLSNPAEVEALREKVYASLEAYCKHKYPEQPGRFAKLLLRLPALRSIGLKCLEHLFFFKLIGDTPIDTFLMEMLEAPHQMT
In short: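 HepG2 cells transiently transfected with multiplexed GAL4-UAS reporter units and chimeric NR-GAL4 fusions, dosed 24 h. Reporter mRNA measured by RT-PCR, FAM labelling, HpaI digestion and capillary electrophoresis; gain-of-signal fitted relative to DMSO baseline.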

[17] = target: human Retinoid X Receptor beta (RXRb), RXRB (gene 6257) (UniProt P28702); assay: ATG_RXRb_TRANS: Attagene TRANS-FACTORIAL HepG2 Assay for human Retinoid X Receptor beta (RXRb) (AID 2283013; active means hit-call score of the fitted dose curve at least 0.9, where 1 is the maximum)
Chain of human Retinoid X Receptor beta (RXRb), RXRB (gene 6257) (P28702 whole entry, looked up, the tested form may be a part): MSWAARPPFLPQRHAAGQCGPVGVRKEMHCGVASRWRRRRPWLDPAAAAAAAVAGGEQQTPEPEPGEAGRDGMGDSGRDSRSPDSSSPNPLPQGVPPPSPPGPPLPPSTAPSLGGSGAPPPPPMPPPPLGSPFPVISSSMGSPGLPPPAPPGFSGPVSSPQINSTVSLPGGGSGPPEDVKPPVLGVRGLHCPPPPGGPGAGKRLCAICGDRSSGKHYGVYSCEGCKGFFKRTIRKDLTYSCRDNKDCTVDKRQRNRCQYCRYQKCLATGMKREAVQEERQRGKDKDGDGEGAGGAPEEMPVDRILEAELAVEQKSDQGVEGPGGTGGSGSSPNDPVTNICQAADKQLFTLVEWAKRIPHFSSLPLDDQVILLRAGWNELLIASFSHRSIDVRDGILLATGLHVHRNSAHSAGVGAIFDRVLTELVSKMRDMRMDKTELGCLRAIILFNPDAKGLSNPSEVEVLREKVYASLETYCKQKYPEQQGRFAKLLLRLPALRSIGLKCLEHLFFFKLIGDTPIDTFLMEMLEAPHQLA
In short: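 HepG2 cells transiently transfected with multiplexed reporter units driven by GAL4-UAS and exogenous chimeric NR-Gal4 proteins; treated 24 h. Reporter mRNA measured by RT-PCR, 6-FAM labelling and capillary electrophoresis; gain-of-signal fitted versus DMSO baseline.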

[18] = target: human Vitamin D Receptor (VDR), VDR (gene 7421) (UniProt P11473); assay: ATG_VDR_TRANS: Attagene TRANS-FACTORIAL HepG2 Assay for human Vitamin D Receptor (VDR) (AID 2283022; active means hit-call score of the fitted dose curve at least 0.9, where 1 is the maximum)
Chain of human Vitamin D Receptor (VDR), VDR (gene 7421) (P11473 whole entry, looked up, the tested form may be a part): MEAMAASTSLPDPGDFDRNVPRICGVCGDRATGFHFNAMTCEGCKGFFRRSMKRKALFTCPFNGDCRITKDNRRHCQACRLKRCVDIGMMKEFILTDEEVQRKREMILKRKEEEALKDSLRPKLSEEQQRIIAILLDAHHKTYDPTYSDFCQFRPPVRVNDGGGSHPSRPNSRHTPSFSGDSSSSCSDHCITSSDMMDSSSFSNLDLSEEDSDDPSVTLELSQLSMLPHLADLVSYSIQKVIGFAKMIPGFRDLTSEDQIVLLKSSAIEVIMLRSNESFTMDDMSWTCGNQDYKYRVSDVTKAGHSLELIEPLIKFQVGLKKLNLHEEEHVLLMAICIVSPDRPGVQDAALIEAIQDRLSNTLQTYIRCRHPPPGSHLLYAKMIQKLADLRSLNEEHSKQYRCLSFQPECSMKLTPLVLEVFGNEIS
In short: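 Fluorescence of labelled reporter cDNA fragments, resolved by capillary electrophoresis, gives mRNA induction after 24 h treatment of HepG2 cells carrying transfected Gal4-fusion reporter units. Activity is fitted in the positive direction with DMSO as baseline.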

[19] = read-out: Pselectin, SELP (gene 6403); assay: BSK_4H_Pselectin: BioMAP Diversity Plus: 4H Assay for Pselectin Biomarker Activity (AID 2283026); settings: primary human endothelial cells (HUVEC); actives raise or lower the signal
In short: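 Primary human umbilical vein endothelial cells were exposed to test chemical for 24 h, then cell-surface P-selectin was quantified by ELISA. Activity was fitted bidirectionally against DMSO as negative control and baseline.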

Measured: AC50

Chain of E-selectin (Homo sapiens) (P16581 whole entry, looked up): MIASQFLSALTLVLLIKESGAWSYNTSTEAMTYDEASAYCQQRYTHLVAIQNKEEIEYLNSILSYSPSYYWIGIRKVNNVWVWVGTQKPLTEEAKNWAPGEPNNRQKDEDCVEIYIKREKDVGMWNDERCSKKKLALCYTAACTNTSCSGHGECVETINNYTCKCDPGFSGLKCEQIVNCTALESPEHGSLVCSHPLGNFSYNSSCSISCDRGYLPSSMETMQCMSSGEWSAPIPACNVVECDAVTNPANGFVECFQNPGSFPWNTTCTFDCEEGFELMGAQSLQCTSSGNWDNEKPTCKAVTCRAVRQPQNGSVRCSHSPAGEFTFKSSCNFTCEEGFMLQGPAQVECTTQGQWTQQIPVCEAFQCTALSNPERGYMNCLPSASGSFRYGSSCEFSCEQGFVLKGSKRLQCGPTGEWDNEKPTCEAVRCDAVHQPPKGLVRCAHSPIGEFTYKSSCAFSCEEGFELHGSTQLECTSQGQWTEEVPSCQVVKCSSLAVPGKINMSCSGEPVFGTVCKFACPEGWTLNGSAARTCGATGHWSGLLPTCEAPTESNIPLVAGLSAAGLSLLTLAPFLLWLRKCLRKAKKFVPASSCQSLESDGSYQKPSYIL

c1ccc2c(c1)oc1ccccc12
not listed: [16] | [17] | [18] | [19]
inactive: all other assays above

CC(C)COC(=O)c1ccccc1C(=O)OCC(C)C
active: [17] 43.6 µM | [2] 28.8 µM | [4] 37 µM | [5] 20 µM | [6] 32.3 µM | [7] 31.5 µM | [9] 31.5 µM
not listed: [1] | [18] | [19]
inactive: all other assays above

CCCCC(CC)COC(=O)c1ccc(C(=O)OCC(CC)CCCC)c(C(=O)OCC(CC)CCCC)c1 (stereo unspecified)
not listed: [1] | [17]
inactive: all other assays above

Clc1ccc(C(c2ccc(Cl)cc2)C(Cl)(Cl)Cl)cc1
active: [2] 29.2 µM | [4] 26.9 µM | [6] 25.8 µM | [7] 22.7 µM | [9] 28.5 µM | [11] 37.3 µM | [12] 30.5 µM | [15] 31 µM
inactive: [17] | [1] | [3] | [18] | [10] | [13] | [14]

COC(=O)Nc1nc2ccccc2[nH]1
active: [9] 8.51 µM | [11] 9.8 µM | [12] 14.5 µM | [15] 8.56 µM
not listed: [16] | [18]
inactive: all other assays above

CCCCCCCCOC(=O)c1ccc(C(=O)OCCCCCCCC)c(C(=O)OCCCCCCCC)c1
active: [17] 65.4 µM
not listed: [1] | [8] | [18]
inactive: all other assays above

Source: PubChem BioAssay (EPA / NIEHS)
